# Hits are enriched below; roughly 2.2% of the tested compounds scored in any of these assays.
# IEC-6 cytotox – kills IEC-6 intestinal cells in KLF5 counter-screen. IEC-6 cytotoxicity, luminescence viability. inhibition, % at 5 µM. actives 0.78% (n = 290,000). AID 1825; in the data active = inhibition above about 22%;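 also: 0% = plate median of test compound wells and 100% = cytotoxic reference compound wells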
# aSyn 5UTR inh – 5' untranslated region of α-synuclein, MLPCN primary screen. alpha-synuclein 5'UTR reporter, inhibitor activity. inhibition, % (tested at 7.5 µM). actives 0.82% (n = 300,000). AID 1813; in the data active = inhibition above about 60%; inconclusive = no clear call, values can overlap the other calls;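 also: H4 neuroglioblastoma cells stably carrying SNCA 5'UTR luciferase fusion; 0% = DMSO wells and 100% = positive control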
# KLF5 inh – suppresses KLF5 promoter-driven expression. DLD-1 KLF5 promoter-luciferase reporter, luminescence. inhibition, % at 5 µM. actives 0.23% (n = 290,000);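 active = inhibition above a per-plate limit of that plate's mean compound inhibition plus 3 SD, cut at about 60% in these data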;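 also: 0% = DMSO wells and 100% = LY294002 at 200 µM; higher means less KLF5 promoter-driven luciferase light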
# BaF3 tox – counter-screen for JAK2V617F inhibitors: parental Ba/F3 viability inhibitors | actives 1.1% (n = 220,000) | CellTiter-Glo ATP luminescence | inhibition, % at 5.6 µM | AID 1486;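 active = inhibition above a per-campaign cutoff, the mean inhibition of all tested compounds plus 3 SD, cut at about 27% in these data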;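 also: 0% = DMSO wells and 100% = JAK Inhibitor I control wells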
# APP transl inh – APP translation inhibition | SH-SY5Y APP 5'UTR-luciferase reporter, luminescence | inhibition, % at 2 µM | actives 0.82% (n = 190,000);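 active = inhibition above a set limit, derived from the sample mean plus 3 SD, cut at about 45% in these data; inconclusive = one replicate passes the limit while the other fails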
# Ba/F3 V617F tox – reduce viability of Ba/F3 cells dependent on JAK2V617F | AID 1446 | Ba/F3 EpoR-JAK2V617F viability, ATP luminescence | actives 1.1% (n = 220,000) | inhibition, % at 5.6 µM;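 active = inhibition above the campaign mean plus 3 SD over all tested compounds, cut at about 24% in these data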;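 also: cytokine-independent growth of Ba/F3 cells driven by EpoR plus mutant JAK2; 0% = DMSO-treated cells and 100% = JAK inhibitor I control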
# An asterisk follows results filed as active; u = inconclusive; x = no result given.
SMILES,IEC-6 cytotox,aSyn 5UTR inh,KLF5 inh,BaF3 tox,APP transl inh,Ba/F3 V617F tox
O=C(NC1CC1)C1CCN(C2CCN(C(=O)/C=C/c3ccc(F)cc3)CC2)CC1,0,-3,-13,2,-9,-1
COc1cccc(/C=N/NC(=O)CSc2nnc(C)n2-c2ccccc2)c1O,3,38,24,-3,-9,0
COc1ccc(-c2noc(CNC(=O)CCCN3C(=O)[C@H]4CC=CC[C@H]4C3=O)n2)cc1,4,-23,-7,x,x,x
COc1ccc(Nc2nc3ccc(C)cc3cc2C#N)c(OC)c1,4,-50,-16,2,4,-2
NC(=O)c1ccc[n+](Cc2ccccc2)c1,-4,2,-13,4,-16,2
COc1ccc2[nH]c3c(c2c1)CCNC3=O,x,-23,x,x,x,x
NS(=O)(=O)c1ccc(Nc2nc(-c3ccc(F)cc3)cs2)cc1,-5,2,-25,10,3,1
COc1ccc(C(=O)N2CCc3cc4c(cc3C2C)OCCCO4)cc1 (configuration not stated),13,15,11,x,x,x
CC1(C2(O)CC(c3ccccc3)ON2)CCCCC1 (configuration not stated),-1,-47,0,0,-5,-2
O=C(CCCN1C(=O)/C(=C/c2ccccc2Cl)SC1=S)NNC(=O)c1ccc(Cl)cc1,-4,65*,11,-5,x,-2
O=C(Nc1ccc([N+](=O)[O-])cc1)C(=O)Nc1cccc(C(=O)O)c1,10,102*,81*,9,x,7
Cc1ccc(C(=O)Nc2cccc(C(=O)O)c2)cc1,4,87*,59,3,36,1
COc1ccccc1CNC(=O)c1nn(C)c2c1CS(=O)(=O)c1ccccc1-2,-6,26,-1,x,x,x
Oc1[nH]c(N=C2N=c3ccccc3=N2)c2ccccc12,77*,-60,-81,6,x,21
CCc1ccc(-c2nnn(CCC(=O)OC)n2)cc1,0,77*,-6,6,48*,-2
CC1CC(C)CN(C(=O)c2ccc(S(=O)(=O)N3CCCC3)cc2)C1 (configuration not stated),-2,10,-33,x,x,x
O=C(CN1CCCCC1)N=Nc1c(O)[nH]c2ccccc12,-1,-24,-23,8,-2,3
O=C(Nc1ccc(N2CCOCC2)cc1)c1cnccn1,8,67*,44,x,x,x
COc1ccc(-c2cn(-c3ccccc3)c3[n+]2CCS3)cc1,10,-7,-13,67*,5,76*
c1ccc(CCCNCC2COc3ccccc3O2)cc1 (configuration not stated),2,3,-44,0,73*,1
COc1ccc(C2CC(c3cccs3)=NN2C(=O)CSc2nc3c(cnn3-c3ccccc3)c(=O)[nH]2)cc1 (configuration not stated),0,19,-7,8,22,-4
COc1ccc2cc[nH]c2c1,5,71*,-32,8,-4,-2
COc1cc(/C=C(/C#N)C(=O)Nc2ccc(Cl)cc2)ccc1Oc1nc(Cl)ncc1F,-7,-14,-13,-6,x,-1
COc1cccc(-c2nc(-c3ccccc3)no2)c1,4,-60,-11,1,-128,-5
O=C1CC(c2ccccc2)Cc2nc3ncnn3cc21 (configuration not stated),5,-3,53,80*,4,77*
SMILES,IEC-6 cytotox,aSyn 5UTR inh,KLF5 inh,BaF3 tox,APP transl inh,Ba/F3 V617F tox
Cc1ncc(CO)c(/C=N/Nc2ccc(C(F)(F)F)cn2)c1O,-3,88*,52,x,x,x
Oc1ccc(N=Nc2ccc3c(c2)OCCO3)c(O)c1,1,62*,-22,0,x,1
Cc1ccc(/C=N/NC(=O)c2ccncc2)s1,0,-8,-16,-1,x,-1
CC[n+]1c(C)n(-c2ccccc2)c2ccc(C(=O)OC)cc21,-3,-2,-5,55*,-11,36*
CCOC(=O)[C@@H]1[C@H]2COc3ccccc3[C@@H]2N2C(=O)N(c3ccc(OC)cc3)C(=O)[C@@]12C,-3,-8,-9,x,x,x
Cc1cccc(C(=O)O/N=C(\N)c2ccccn2)c1,0,70*,-15,x,x,x
CCCN1C(=O)/C(=C/c2ccc(C)s2)SC1=Nc1ccc(OC)cc1,-2,15,-14,-1,0,1
Cc1ccc(C(=O)Nc2cccc(C(O)c3ccccc3)c2)cc1 (configuration not stated),x,2,x,x,x,x
CC1CCCC(C)N1C(=O)COC(=O)Cc1ccc(F)cc1 (configuration not stated),2,-36,-31,x,x,x
O=C(Nc1nc(-c2ccccn2)cs1)c1cc(Cl)ccc1[N+](=O)[O-],83*,116*,64*,61*,76*,72*
CCN(CC)CCNc1cc(C)nc2c1C(=O)C(=O)C=C2N1CCCCC1,11,81*,-5,-6,67*,7
CCOc1ccccc1-n1c(COc2ccc(C)cc2)nnc1SCC(N)=O,0,6,13,6,5,3
O=C(O)/C=C/c1ccc2ccccc2n1,-1,-64,-16,1,-2,-2
C=CCn1cccc(/C=C/C(=O)c2ccc(C(C)(C)C)cc2)c1=S,0,-74,-7,46*,14,10
CC(C)=CCc1cc(-c2oc3cc(O)cc(O)c3c(=O)c2O)ccc1O,x,-43,x,x,x,x
CCCC(=O)NC(c1ccccc1)c1c(O)ccc2ccccc12 (configuration not stated),2,8,-16,x,x,x
CC1=CC(C)(C)N2C(=O)C(=O)c3cc(OC(=O)c4ccco4)cc1c32,88*,-14,27,53*,66*,69*
COc1ccc2ccccc2c1C(O)c1nccn1C (configuration not stated),6,-13,8,38*,-5,59*
CN1CCN(C(CNC(=O)C(=O)NC2CCCC2)c2ccc(F)cc2)CC1 (configuration not stated),x,8,x,x,x,x
Cn1cc(/C=N/n2cnc3scc(-c4ccccc4)c3c2=O)c2ccccc21,1,66*,-27,5,92*,2
CC(C)C(=O)NC(c1ccc(Cl)cc1Cl)c1ccc2cccnc2c1O (configuration not stated),13,92*,79*,x,x,x
COc1cc(C(=O)ON=C2C=C(C)C(=O)C(C)=C2)cc(OC)c1OC,8,-3,-16,1,15,1
COc1cc(OC)cc(C(=O)NCCNc2nc3cc(C)cc(C)c3cc2C#N)c1,3,27,-25,x,x,x
CC(C)(C)c1nnc(N/N=C/c2ccccc2O)n(N)c1=O,-3,110*,19,1,76*,-3
CCCCCOc1ccc(NC(=O)C(=O)NCCCn2ccnc2)cc1,-1,63*,-39,4,-7,-2
CC(/C=N/NC(=O)c1cc(-c2ccc(Cl)cc2)nc2ccccc12)=C\c1ccco1,10,85*,-3,5,-2,3
Nc1ccc(C(=O)N/N=C/c2cn(Cc3ccccc3F)c3ccccc23)cc1,12,72*,-21,x,x,x
N/C(=N\OC(=O)c1ccccc1[N+](=O)[O-])c1ccccn1,5,-104,-133,37*,-104,0
CC(C)Cn1c(=O)c(C(=O)Nc2ccncc2)c(O)c2ccccc21,x,66*,x,x,x,x
CCCCOc1cccc(C(=O)Nc2ccc(NC(=O)c3cccs3)cc2)c1,6,64*,-45,x,x,x
